Assay [1] is described as follows: qHTS assay to identify small molecule inhibitors of chordoma cells - UCH-1 (AID 1259355). Further: on the % scale 0 is the no-effect control and ±100 the full control effect; nearly all actives have a fitted effect of over 55% in size. A digest of the protocol:
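Seed 800 cells per well; incubate overnight at 37 C, 5% CO2. Add test compounds (15 concentrations), then the auranofin–topoisomerase-agent combination. Incubate 48hr, add CellTiter-Glo, wait 30min, read luminescence.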

The nature of assay [2]: qHTS of pediatric cancer cell lines to identify multiple opportunities for drug repurposing: Primary screen for TC32 cells (AID 1347089). Further: nearly all actives have a fitted effect of over 60% in size. Further: potency means the concentration at half of the fitted maximal effect. A digest of the protocol:
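qHTS, TC32, 48 h drug treatment, CellTiter-Glo luminescence as a proxy for metabolically active cells; primary top concentration 46 µM (MIPE 11-pt, NPC 8-pt); confirmatory 11-pt.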

The nature of assay [3]: qHTS of pediatric cancer cell lines to identify multiple opportunities for drug repurposing: Primary screen for SJ-GBM2 cells (AID 1347091). Further: potency means the concentration at half of the fitted maximal effect.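 On activity change, negative = cytotoxic: plate controls were DMSO neutral control for no effect and bortezomib for full effect.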 A digest of the protocol:
(§1)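 Cell viability, CellTiter-Glo luminescence; 500-1,000 cells/well, 8- or 11-point titration, 48 h compound exposure at 37 degrees C, 5% CO2. Controls: DMSO neutral, bortezomib 2.3 µM final as positive.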

Assay [4] is described as follows: qHTS assay to identify small molecule inhibitors of chordoma cells - UCH-2 (AID 1259356). Further: on the % scale 0 is the no-effect control and ±100 the full control effect.
A short description of assay [5]: P-glycoprotein substrates identified in KB-3-1 adenocarcinoma cell line, qHTS therapeutic library screen (AID 1346986). Further: nearly all actives have a fitted effect of over 60% in size. The settings on record: KB-3-1 parental cells viability, CellTiter-Glo, 72 h; at 44.5 µM (top of the series) unless noted. A digest of the protocol:
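Counter-screen: cherry-picked hits retested in the KB pair and in HEK-293 pcDNA/MDR-19 cells ± tariquidar. Primary screen used 72 h CellTiter-Glo viability in KB-3-1 and KB-8-5-11.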

Assay [6] is described as follows: P-glycoprotein substrates identified in KB-8-5-11 adenocarcinoma cell line, qHTS therapeutic library screen (AID 1346987). Further: nearly all actives have a fitted effect of over 65% in size. A digest of the protocol:
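P-gp-mediated resistance screen: KB-8-5-11 cells treated 72 h with compounds in dose-response. CellTiter-Glo viability.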

The nature of assay [7]: NS1 protein of Zika virus - qHTS assay to identify small molecule inhibitors in human HEK 293 cells (AID 1347053).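 Further: plate controls were infected untreated cells for no effect and uninfected cells for full effect; nearly all actives have a fitted effect of over 55% in size.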 A digest of the protocol:
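Inhibition of NS1 expression was scored in HEK 293 cells given compound 1 h ahead of MR766 virus (MOI = 0.5). Following 24 h at 37 C, two anti-NS1 antibodies generated a TR-FRET signal, scaled between uninfected and infected controls.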

A short description of assay [8]: qHTS of pediatric cancer cell lines to identify multiple opportunities for drug repurposing: Primary screen for DAOY cells (AID 1347090).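 Further: plate controls were DMSO for no effect and bortezomib for full effect; nearly all actives have a fitted effect of over 55% in size.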 A digest of the protocol:
as §1

The target of assay [9] is T1, Tyrosine-protein phosphatase non-receptor type substrate 1 (Homo sapiens) + Leukocyte surface antigen CD47 (Homo sapiens) (UniProt P78324+Q08722). Briefly: CD47-SIRPalpha protein protein interaction - LANCE assay qHTS validation (AID 1347057; active means well fitted curve in the direction sought with a large enough effect in the signal ratio, with a control signal flat, not every such curve was filed as active; the % refers to the signal ratio; further: 0% is about no effect). A digest of the protocol: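 First, His-tagged CD47 and Eu-labelled anti-His antibody met the compound for 30 min; next, site-specifically biotinylated SIRPalpha was added for 30 min; finally streptavidin-APC was added before reading the TR-FRET ratio.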
T1 sequence (P78324 whole entry, looked up): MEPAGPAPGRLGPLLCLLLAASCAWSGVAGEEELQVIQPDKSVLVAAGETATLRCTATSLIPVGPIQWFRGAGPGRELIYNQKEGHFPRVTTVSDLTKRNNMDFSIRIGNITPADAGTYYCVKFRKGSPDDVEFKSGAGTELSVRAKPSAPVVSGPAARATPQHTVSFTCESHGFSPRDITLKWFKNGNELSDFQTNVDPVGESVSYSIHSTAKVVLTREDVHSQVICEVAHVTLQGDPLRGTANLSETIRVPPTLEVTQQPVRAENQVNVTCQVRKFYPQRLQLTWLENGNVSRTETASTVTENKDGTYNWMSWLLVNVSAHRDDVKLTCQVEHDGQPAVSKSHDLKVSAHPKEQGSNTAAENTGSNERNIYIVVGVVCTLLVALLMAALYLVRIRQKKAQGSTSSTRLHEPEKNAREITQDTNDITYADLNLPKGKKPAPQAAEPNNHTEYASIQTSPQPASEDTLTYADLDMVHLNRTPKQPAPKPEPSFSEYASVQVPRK
T1 sequence (Q08722 whole entry, looked up): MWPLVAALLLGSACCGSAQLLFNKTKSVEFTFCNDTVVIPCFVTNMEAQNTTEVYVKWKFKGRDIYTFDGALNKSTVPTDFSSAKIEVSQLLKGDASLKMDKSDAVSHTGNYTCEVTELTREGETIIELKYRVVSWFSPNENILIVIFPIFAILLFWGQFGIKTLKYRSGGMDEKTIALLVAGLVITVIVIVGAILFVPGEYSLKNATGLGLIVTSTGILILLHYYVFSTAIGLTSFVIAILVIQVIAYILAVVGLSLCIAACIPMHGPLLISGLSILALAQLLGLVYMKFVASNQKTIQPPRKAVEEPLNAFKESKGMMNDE

Assay [10] deals with T1, Tyrosine-protein phosphatase non-receptor type substrate 1 (Homo sapiens) + Leukocyte surface antigen CD47 (Homo sapiens). Put plainly: CD47-SIRPalpha protein protein interaction - Alpha assay qHTS validation (AID 1347059).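 Further: bead proximity luminescence from CD47 binding SIRPalpha after compound preincubation with SIRPalpha; on the % scale 0 is the no-effect control and ±100 the full control effect.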 A digest of the protocol:
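Binding is measured by AlphaScreen proximity: Ni-NTA acceptor beads capture His-CD47, streptavidin donor beads capture biotin-SIRPalpha. Each of three additions (SIRPalpha with compound, CD47, beads) incubates 30 min at room temperature protected from light.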

A short description of assay [11]: Natriuretic polypeptide receptor (hNpr1) antagonism - Pilot counterscreen GloSensor control cell line (AID 1347045; calls by dose curve; further: on the % scale 0 is the no-effect control and ±100 the full control effect). A digest of the protocol:
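This counterscreen uses HEK293 cells expressing the GIP/pGS-40F cGMP biosensor. Compound-treated cells are challenged with 50 uM sodium nitroprusside, and the luciferase signal is compared before and after stimulation.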

In assay [12] the target is Atrial natriuretic peptide receptor 1 (Homo sapiens) (UniProt P16066). Put plainly: Natriuretic polypeptide receptor (hNpr1) antagonism - Pilot screen (AID 1347049; calls by dose curve;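 further: agonist-evoked cGMP luminescence read 20 min after hNppA addition; on the % scale 0 is the no-effect control and ±100 the full control effect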). A digest of the protocol:
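Readout is cGMP-driven firefly luciferase luminescence in HEK293 cells carrying hNpr1 and a PDE5-domain GloSensor, read before and 20 min after 0.1 nM hNppA stimulation. Cells had 2% substrate reagent for 2 h and test compound for 30 min.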

Assay [13] deals with Atrial natriuretic peptide receptor 2 (Homo sapiens) (UniProt P20594). Briefly: Natriuretic polypeptide receptor (hNpr2) antagonism - Pilot subtype selectivity assay (AID 1347050; calls by dose curve; further: on the % scale 0 is the no-effect control and ±100 the full control effect). A digest of the protocol:
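Pilot selectivity screen against hNpr2: HEK293 cGMP-sensor cells are treated with LOPAC1280 compounds, then with hNppC peptide at 1 nM final. The cGMP-driven luminescence change over 20 min at room temperature is the read-out.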

Assay [14] has as its target T1, Tyrosine-protein phosphatase non-receptor type substrate 1 (Homo sapiens) + Leukocyte surface antigen CD47 (Homo sapiens). Put plainly: CD47-SIRPalpha protein protein interaction - HTRF assay qHTS validation (AID 1347058; active means well fitted curve in the direction sought with a large enough effect in the signal ratio, not every such curve was filed as active; the % refers to the signal ratio;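 further: recombinant soluble extracellular CD47 with His tag and biotinylated SIRPalpha domains; 0% is about no effect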). A digest of the protocol:
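TR-FRET read (Ch1/Ch2 ratio) of soluble extracellular CD47 and Avi-biotinylated SIRPalpha domains in PBS pH 7.4 with 0.05% IGEPAL; 7-point compound titration. Sequential 30 min room-temperature steps; non-biotinylated SIRPalpha as control inhibitor.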

For assay [15], the target named is Parathyroid hormone/parathyroid hormone-related peptide receptor (Homo sapiens) (UniProt Q03431). Briefly: qHTS for PTHR1 Agonists: Optimization Screen against the NCGC LOPAC library (AID 1347079).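 Further: GloSensor cAMP luminescence in HEK-293 GP2 cells expressing human PTHR1 with IBMX; 0% is about no effect.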 A digest of the protocol: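 Compounds were tested across a qHTS titration. PTHR1-expressing GP2 cells report cAMP rises via GloSensor luminescence after 1 hr compound exposure at 37C with IBMX present.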
Sequence of Parathyroid hormone/parathyroid hormone-related peptide receptor (Homo sapiens) (Q03431 whole entry, looked up): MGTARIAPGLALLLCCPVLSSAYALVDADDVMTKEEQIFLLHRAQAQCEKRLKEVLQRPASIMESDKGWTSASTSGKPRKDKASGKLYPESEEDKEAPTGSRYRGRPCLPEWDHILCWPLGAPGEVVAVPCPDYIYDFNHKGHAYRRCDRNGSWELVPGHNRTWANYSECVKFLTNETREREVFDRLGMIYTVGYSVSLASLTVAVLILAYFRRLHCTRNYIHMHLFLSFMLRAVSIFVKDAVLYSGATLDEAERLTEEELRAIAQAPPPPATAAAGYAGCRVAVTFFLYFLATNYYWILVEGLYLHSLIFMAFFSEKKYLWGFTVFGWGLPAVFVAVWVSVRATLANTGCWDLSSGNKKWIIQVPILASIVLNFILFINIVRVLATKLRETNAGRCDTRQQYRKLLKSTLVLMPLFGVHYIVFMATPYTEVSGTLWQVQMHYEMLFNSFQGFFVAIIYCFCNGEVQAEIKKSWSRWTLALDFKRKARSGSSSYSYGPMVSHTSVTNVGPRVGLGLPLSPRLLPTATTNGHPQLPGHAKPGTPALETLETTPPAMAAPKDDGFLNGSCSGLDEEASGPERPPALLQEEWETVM

The results in this text go back to PubChem BioAssay (NCATS).

Molecules are shown by their SMILES. Values without a mark were called inactive. Results filed as inconclusive are left out. The source made the active and inactive calls. Unless noted, the call rests on the fitted dose curve; in most records, active means well fitted curve in the direction sought with a large enough effect; inconclusive means small, poorly fitted or top-dose-only effect, or another doubt; inactive means no such curve, though single readings can be large; an effect the other way counts as inactive or inconclusive.

Sequence of Atrial natriuretic peptide receptor 1 (Homo sapiens) (P16066 whole entry, looked up): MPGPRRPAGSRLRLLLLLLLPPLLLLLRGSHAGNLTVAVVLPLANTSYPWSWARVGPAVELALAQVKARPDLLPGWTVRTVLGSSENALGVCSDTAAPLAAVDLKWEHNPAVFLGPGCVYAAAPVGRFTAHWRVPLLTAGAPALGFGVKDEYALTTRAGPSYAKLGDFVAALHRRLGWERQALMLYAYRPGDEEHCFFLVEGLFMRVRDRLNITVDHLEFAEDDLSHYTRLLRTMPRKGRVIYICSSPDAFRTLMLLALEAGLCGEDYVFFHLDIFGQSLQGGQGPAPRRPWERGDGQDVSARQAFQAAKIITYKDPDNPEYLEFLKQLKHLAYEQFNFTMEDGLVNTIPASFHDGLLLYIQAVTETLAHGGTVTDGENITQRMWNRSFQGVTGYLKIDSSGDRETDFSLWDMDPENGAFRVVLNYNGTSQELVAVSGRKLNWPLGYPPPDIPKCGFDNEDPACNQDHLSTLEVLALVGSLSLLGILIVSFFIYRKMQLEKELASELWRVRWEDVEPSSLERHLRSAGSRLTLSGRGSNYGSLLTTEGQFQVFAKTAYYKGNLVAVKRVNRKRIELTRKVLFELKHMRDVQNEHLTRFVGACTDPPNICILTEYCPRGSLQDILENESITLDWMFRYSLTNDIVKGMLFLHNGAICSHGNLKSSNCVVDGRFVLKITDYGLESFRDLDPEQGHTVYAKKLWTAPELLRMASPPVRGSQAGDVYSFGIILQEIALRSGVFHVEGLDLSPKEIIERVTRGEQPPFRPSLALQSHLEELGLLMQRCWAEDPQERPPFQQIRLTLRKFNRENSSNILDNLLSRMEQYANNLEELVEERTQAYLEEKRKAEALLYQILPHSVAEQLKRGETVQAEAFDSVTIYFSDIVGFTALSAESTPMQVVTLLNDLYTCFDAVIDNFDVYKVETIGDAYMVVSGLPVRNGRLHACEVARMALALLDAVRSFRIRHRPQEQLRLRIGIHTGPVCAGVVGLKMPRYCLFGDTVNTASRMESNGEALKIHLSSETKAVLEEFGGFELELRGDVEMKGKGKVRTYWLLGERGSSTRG
Sequence of Atrial natriuretic peptide receptor 2 (Homo sapiens) (P20594 whole entry, looked up): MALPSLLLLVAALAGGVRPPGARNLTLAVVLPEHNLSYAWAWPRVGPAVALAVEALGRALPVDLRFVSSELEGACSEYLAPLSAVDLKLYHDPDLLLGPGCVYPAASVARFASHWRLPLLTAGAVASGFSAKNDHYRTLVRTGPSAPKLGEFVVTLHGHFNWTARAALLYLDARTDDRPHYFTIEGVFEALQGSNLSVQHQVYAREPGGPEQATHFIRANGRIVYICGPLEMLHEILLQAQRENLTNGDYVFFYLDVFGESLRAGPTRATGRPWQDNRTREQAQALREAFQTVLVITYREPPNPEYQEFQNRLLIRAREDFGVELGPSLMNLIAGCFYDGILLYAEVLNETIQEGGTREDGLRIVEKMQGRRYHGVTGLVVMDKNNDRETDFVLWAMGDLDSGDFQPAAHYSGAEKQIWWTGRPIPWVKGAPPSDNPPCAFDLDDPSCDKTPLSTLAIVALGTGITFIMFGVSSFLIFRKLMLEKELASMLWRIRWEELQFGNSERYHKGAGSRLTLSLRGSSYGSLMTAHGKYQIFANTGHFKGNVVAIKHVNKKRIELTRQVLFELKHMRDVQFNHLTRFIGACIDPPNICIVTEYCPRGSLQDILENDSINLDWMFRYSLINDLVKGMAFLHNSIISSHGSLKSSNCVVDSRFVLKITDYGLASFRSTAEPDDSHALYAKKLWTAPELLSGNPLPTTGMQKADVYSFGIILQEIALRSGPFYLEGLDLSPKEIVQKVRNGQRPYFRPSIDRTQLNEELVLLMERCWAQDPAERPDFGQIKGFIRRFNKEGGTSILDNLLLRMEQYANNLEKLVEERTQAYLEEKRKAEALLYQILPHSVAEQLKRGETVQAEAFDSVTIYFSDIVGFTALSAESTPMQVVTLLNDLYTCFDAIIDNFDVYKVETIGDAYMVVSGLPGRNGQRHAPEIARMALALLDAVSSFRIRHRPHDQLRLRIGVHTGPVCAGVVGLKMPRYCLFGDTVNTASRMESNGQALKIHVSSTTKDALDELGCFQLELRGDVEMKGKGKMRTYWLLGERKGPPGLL

Consider `CCN(CC)CCNC(=O)c1c(C)[nH]c(/C=C2\C(=O)Nc3ccc(F)cc32)c1C`, for which, in assay [1], the Potency entry was “inactive”. The Potency in assay [2] was 8.36 µM (active); in assay [3], 11.9 µM (active).
With `O=c1[nH]cnc2c1ncn2[C@@H]1O[C@H](CO)[C@@H](O)[C@H]1O`, the result in assay [4] and in assay [5] was inactive. The Potency entry in assay [6], in assay [7], in assay [2] and in assay [8] was “inactive” in each case.
Take `Cn1cc[nH]c1=S`: the Potency result in assay [1], in [7], in [2], in assay [8] and in assay [3] was “inactive” each time. The outcome in assay [4] was inactive.
Regarding `O=Cc1ccccc1C=O`, the Potency result in assay [1], in assay [7], in assay [2], in assay [8] and in [3] was “inactive” each time. For the same molecule, in [4], the outcome was inactive.
As to `N[C@@H](CSSC[C@H](N)C(=O)O)C(=O)O`, the Potency result in assay [1] is “inactive”. The call in [4] was inactive. Further, the activity change, negative = inhibition in [7] was -26.2% [at 0.593 µM]. The values for the activity change, negative = cytotoxic in assay [2], in [8] and in assay [3] were 5.9% [at 0.594 µM], 14.8% [at 0.597 µM] and 12.9% [at 0.597 µM], respectively.
As for `NC1[C@H]2CN(c3nc4c(cc3F)c(=O)c(C(=O)O)cn4-c3ccc(F)cc3F)C[C@@H]12` (stereo not given in full), the result in [4], in assay [9] and in [10] was inactive. Further, the Potency entry in [6], in [7] and in [3] was “inactive” each time.
As to `O=C1NS(=O)(=O)c2ccccc21`, the Potency result in assay [1], in [7], in [8] and in assay [3] was “inactive” in each case. The result in assay [4] was inactive.
On to `CCN(CC)C(=O)Nc1ccc(OCC(O)CNC(C)(C)C)c(C(C)=O)c1` (stereo not given), for which the Potency result in [1], in assay [7], in assay [2], in [8] and in assay [3] was “inactive” throughout. Further, in assay [4], the molecule was called inactive.
For the molecule `CN1[C@@H]2CC(OC(=O)[C@H](CO)c3ccccc3)C[C@H]1[C@@H]1O[C@@H]12` (stereo not given in full), the Potency result in [1], in [7], in assay [2] and in [3] was “inactive” each time. Further, the call in assay [4] was inactive.
Regarding `NC(=O)N/N=C/c1ccc([N+](=O)[O-])o1`, the Potency entry in [1], in assay [7], in [2], in assay [8] and in [3] was “inactive” each time. The molecule was classed as inactive in [4].
Take `CC(C(O)c1ccc(O)cc1)N1CCC(Cc2ccccc2)CC1` (stereo not given): the call in assay [4], in assay [11], in assay [12], in [9], in assay [14] and in [10] was inactive. In addition, the outcome in [5] was “inactive [at 17.4 µM]”. Also, the Potency result in assay [6], in assay [13], in assay [7], in [15], in assay [2] and in assay [8] was “inactive” in each case. Also, the Potency entry in [3] is “inactive”.
In the case of `CC12CCC(CC1)C(C)(C)O2`, the Potency entry in assay [1], in [7], in assay [2], in assay [8] and in [3] was “inactive” in each case. Moreover, the molecule was classed as inactive in assay [4].
For `Nc1ccc(S(=O)(=O)Nc2ccc(Cl)nn2)cc1`, the Potency entry in assay [1], in [7], in [8] and in assay [3] was “inactive” in each case. The call in assay [4] was inactive.
